KB-3-1 cytotox – kills parental KB-3-1 adenocarcinoma cells; KB-3-1 viability, CellTiter-Glo ATP luminescence, 72 h; Potency, µM (highest dose often 46.1 µM), most hits filed as cytotoxic; hit rate 1.4% among 400,000; AID 1347075; note: % is set by controls: 0 for no effect and ±100 for the full control effect; nearly all actives have a fitted effect of over 60% in size
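Here the drug-naive KB-3-1 line serves as comparator for MDR sub-line selectivity; cells received compound titrations, 72 h at 37 °C, then CellTiter-Glo readout.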
PINK1 modulator – modulators of PINK1 expression. AID 624263. PINK1 immunofluorescence, high-content cytometry, 24 h. hit rate 0.2% among 410,000. Potency, µM (highest dose often 76.6 µM), for inactives: top-dose activation (PINK1 increase), actives largely listed as activators; active = well fitted activation curve with a large enough effect; inconclusive = small, poorly fitted or top-dose-only effect; cell line not stated here; note: % of control where 0% means no effect; nearly all actives have a fitted effect of over 65% in size
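Cells are seeded, rested 12 hours, then given compound at five concentrations or DMSO for 24 hours. After fixation, blocking and antibody staining, PINK1 amount and mitochondrial localization are scored; CCCP serves as control.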
12-LOX inh – ALOX12 (human) lipoxygenase inhibition. P18054. purified 12hLO, xylenol orange hydroperoxide absorbance. Potency, µM (series often up to 108 µM), without a hit: at the top dose activity change, negative = inhibition, actives largely listed as inhibitors. hit rate 1.1% among 580,000. AID 1671190; note: % is set by controls: 0 for no effect and ±100 for the full control effect
Target sequence (P18054 whole entry, looked up): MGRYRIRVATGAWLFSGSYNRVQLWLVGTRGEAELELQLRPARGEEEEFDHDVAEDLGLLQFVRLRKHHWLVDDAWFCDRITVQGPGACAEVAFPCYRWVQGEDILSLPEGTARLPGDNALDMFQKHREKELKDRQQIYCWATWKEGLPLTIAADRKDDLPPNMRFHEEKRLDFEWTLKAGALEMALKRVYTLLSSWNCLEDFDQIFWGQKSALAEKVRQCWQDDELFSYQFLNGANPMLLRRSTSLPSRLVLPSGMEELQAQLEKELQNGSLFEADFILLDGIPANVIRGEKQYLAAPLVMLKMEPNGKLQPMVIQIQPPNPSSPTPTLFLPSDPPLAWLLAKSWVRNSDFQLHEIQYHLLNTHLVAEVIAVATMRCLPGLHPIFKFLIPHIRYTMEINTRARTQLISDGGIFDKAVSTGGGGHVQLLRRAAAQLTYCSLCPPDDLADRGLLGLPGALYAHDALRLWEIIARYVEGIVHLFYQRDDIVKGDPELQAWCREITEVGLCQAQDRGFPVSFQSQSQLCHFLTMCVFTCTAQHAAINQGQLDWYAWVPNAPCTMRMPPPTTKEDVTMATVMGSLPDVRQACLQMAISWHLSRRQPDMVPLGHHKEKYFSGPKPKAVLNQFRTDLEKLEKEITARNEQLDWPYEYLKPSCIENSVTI
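Purified human 12hLO at 150 nM in 25 mM Hepes, 0.01% Triton X-100, pH 7.0, preincubated 15 min at room temperature with compound. Reaction started with 40 uM arachidonic acid, 30 min at room temperature. Hydroperoxide measured by Fe-xylenol orange, 573/405 nm absorbance ratio.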
KB-V1 MDR tox – KB-V1 MDR subline cytotoxicity; KB-V1 MDR cells viability, CellTiter-Glo, 72 h; Potency, µM (doses to about 46.1 µM), actives largely listed as cytotoxic; hit rate 3.4% among 400,000; note: % is set by controls: 0 for no effect and ±100 for the full control effect; nearly all actives have a fitted effect of over 60% in size
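Potencies derive from concentration-effect curves fitted to normalized luminescence (CellTiter-Glo) of KB-V1 cells treated for 72 h at 37 degrees C in phenol-red-free DMEM containing 10% FBS.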
MCF10A rerep – DNA re-replication induction in MCF 10a cells; MCF 10A DNA re-replication, Hoechst nuclear intensity, 48 h; Potency, µM (highest dose often 46.1 µM), for inactives: at the top dose activity, positive = re-replication, hits mostly activators; hit rate 2.9% among 350,000; note: % of control where 0% means no effect; nearly all actives have a fitted effect of over 50% in size
SW480 rereplic – DNA re-replication induction in SW480 cells | SW480 DNA re-replication, Hoechst DNA content imaging, 48 h | Potency, µM (doses to about 46.1 µM), inactives show at the highest dose re-replication activation, usual class: activators | hit rate 1.8% among 340,000 | AID 624297; note: % of control where 0% means no effect; nearly all actives have a fitted effect of over 55% in size
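SW480 cells exposed to compounds for 48 hr at 37 C, 5% CO2, then Hoechst-stained 40 min. Nuclear DNA content imaged by fluorescence scanning (405 nm excitation, 500-530 nm emission); re-replication scored as increased high-intensity nuclei.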
Starred values were filed as active, the others as inactive; i = inactive; ? = inconclusive; . = no result given; ! = not confirmed by another sample; [ ] = dose if it differs, or a comment. Most compounds without a hit are left out; they make up all but 5.8% or so of the library. Unless noted, calls come from the whole dose curve; as a rule, active = well fitted curve in the direction sought with a large enough effect; inconclusive = small, poorly fitted or top-dose-only effect, or another doubt; inactive = no such curve, though single readings can be large; an effect the other way counts as inactive or inconclusive. Potency is the fitted concentration of half-maximal effect.

SMILES	KB-3-1 cytotox	PINK1 modulator	12-LOX inh	KB-V1 MDR tox	MCF10A rerep	SW480 rereplic
CCOc1ccc(C(=O)NCC(=O)Nc2ccc3c(c2)OCO3)cc1OCC	i	-5.6%	-21.0%	i	7.8%	-77.8%
O=c1[nH]c(-c2cccnc2)nc2sc(-c3ccccc3)cc12	?	7.6%	-1.8%	2.91µM*	1.3µM*	3.66µM*
CCOC(=O)c1c(SCCN2CCCC2)n(-c2ccccc2)c(=S)n(-c2ccccc2)c1=O	i	0.7%	-12.8%	i	4.61µM*	6.51µM*
O=C(Nc1cccc(S(=O)(=O)N2CCCCC2)c1)c1ccc2c(=O)n3c(nc2c1)CCCCC3	11.6µM*	4.6%	-1.5%	5.8µM*	23.8%	-7.7%
COC(=O)c1ccc(COC(=O)c2c3c(nc4ccccc24)CCC3)o1	.	.	2.9%	.	.	.
O=S(=O)(c1ccc2nc(Cc3cccc(C(F)(F)F)c3)[nH]c2c1)N1CCOCC1	i	2.1%[38.3 µM]	12.6%	i	2.91µM*	?
COCCCNC(=O)CSCc1nc(-c2ccccc2C)oc1C	.	.	9.1%	.	.	.
COCCn1c(SCc2nc3sc(C(=O)OC)c(C)c3c(=O)[nH]2)nc2ccccc21	i	4.3%	-18.2%	i	-0.7%	-1.5%
COc1cc(C2C(C#N)=C(N)Oc3cc(O)ccc32)cc(OC)c1OC (stereo unspecified)	2.91µM*	.	-21.4%	?	0.6%	-1.3%
O=C(N/N=C/c1ccccc1OC(F)F)c1cc(-c2ccncc2)nc2ccccc12	18.4µM*	6.6%	2.3%	i	4.61µM*	11.6µM*
CCOC(=O)c1c(C)c(C(=O)NC2CCCCCC2)c(C)n1C	i	0.1%[38.3 µM]	4.3%	8.2µM*	19.6%	3.2%
Cc1ccccc1OCC(=O)NCC(c1ccc(Cl)cc1)N1CCOCC1 (stereo unspecified)	i	0.3%	4.0%	?	.	.
COc1ccccc1CCn1cnc(Cc2ccccc2)c1C(C)C	?	?	-18.0%	13µM*	.	.
Cc1cccc(NC(=S)N/N=C2\CC(C)(C)Oc3ccc(O)cc32)c1	i	1.7%	?	i	?	?
CN1/C(=C\C(=O)c2cccnc2)Sc2ccccc21	i	0.1%	?	?	28.4%	7.31µM*
C=CCNC(=O)CSc1nc2sc3c(c2c(=O)n1CCCOC)CCC3	i	2.2%	13.9%	i	6.51µM*	-2.9%
S=C1SCN(Cc2cccs2)CN1Cc1cccs1	?	4.5%	0.7%	i	.	.
Cc1ccc(CSCC(=O)Nc2cc(S(=O)(=O)N3CCOCC3)ccc2OCC(F)(F)F)cc1	?	-0.6%	8.1%	14.6µM*	2.4%	5.8%
O=C(N/N=C/c1ccc2c(c1)OCO2)c1ccccn1	?	.	2.5%[57.4 µM]	14.6µM*	2.8%	8.4%
CCc1sc(C(=O)Nc2cccc(C(C)=O)c2)cc1C	i	0.6%	-30.1%	20.6µM*	-1.0%	-223.2%
CCCCc1c(-c2ccccc2OC)ncn1Cc1ccc(Cl)cc1Cl	.	.	31.6µM*	.	.	.
CCOC(=O)/C(C#N)=C/c1cc(C)n(-c2ccc(Br)cc2)c1C	.	.	24.4%	.	.	.
COc1cc(OC)c2c(c1)O/C(=C\c1ccccc1)C2=O	i	1.6%	9.8%	i	?	?
COc1ccc(C2C(C(=O)Nc3cc(OC)c(OC)c(OC)c3)c3ccccc3C(=O)N2C)cc1 (stereo unspecified)	?	9.0%	-8.6%	?	?	6.51µM*
O=C(COC(=O)/C=C/c1ccc([N+](=O)[O-])cc1)NC(c1ccccc1)c1ccccc1	i	2.7%	21.5%	i	23.1µM*	20.4%
SMILES	KB-3-1 cytotox	PINK1 modulator	12-LOX inh	KB-V1 MDR tox	MCF10A rerep	SW480 rereplic
CC(C)Sc1nc2sc3c(c2c2nnc(SCC(=O)NCc4ccco4)n12)CCCC3	i	9.2%	?	18.4µM*	?	8.9%
Cc1cccc2cc(CN(Cc3ccccc3)C(=O)c3cccc(F)c3)c(Cl)nc12	i	4.7%[38.3 µM]	-4.5%	18.4µM*	?	3.66µM*
COc1ccc2[nH]c(=O)c(CN(CCc3ccccc3)Cc3nnnn3CC3CCCO3)cc2c1 (stereo unspecified)	i	0.3%[38.3 µM]	-14.7%	i	4.4%	9.5%
O=C(N[C@H]1CO[C@H]2[C@@H]1OC[C@@H]2n1cc(CC2CCCCC2)nn1)C1CCCCC1	.	.	20.1%[176 µM]	.	.	.
CC1CCCN(Cc2nc3c(Br)cc(Br)cc3c(=O)[nH]2)C1 (stereo unspecified)	.	.	-2.2%	.	.	.
CNC[C@@H](CC1CCCCC1)NC[C@H](CC(C)C)NCCc1cccc(C(F)(F)F)c1	?	-1.5%	-29.3%	?	7.31µM*	?
COc1cc(C(=O)N/N=C/c2ccccn2)cc(OC)c1OC	18.4µM*	8.2%	5.6%	?	20.6µM*	18.4µM*
CCCCOn1c(C)c(C(=O)OCC)c2c3nonc3ccc21	i	-2.2%	0.0%	8.2µM*	?	19.0%
CCn1c(Cc2cccs2)nnc1SCC(=O)Nc1ccc(OC)c(OC)c1	i	2.1%	0.0%	i	0.7%	-5.4%
CCc1cccc2c(C(=O)CCl)c[nH]c12	i	-2.0%	-13.9%	i	23.1µM*	?
COc1ccc(OCC(O)CNC2CCCC2)cc1 (stereo unspecified)	i	0.9%	-26.1%	i	9.2%	-3.0%
COCCOC(=O)c1c(C)oc2ccc(OS(C)(=O)=O)cc12	?	-0.6%	1.3%	?	17.4%	-25.1%
CCCCCCn1nc(C(=O)Nc2nc(-c3ccc(NC(C)=O)cc3)cs2)c2ccccc2c1=O	.	.	-10.2%	.	.	.
CCc1cccc(CC)c1NC(=S)NCCc1c(C)[nH]c2ccc(C)cc12	6.51µM*	?	?	5.8µM*	?	14.6µM*
O=C(NC1CCN(c2nc3ncccc3o2)CC1)C1CCCC1	.	.	10.3%[176 µM]	.	.	.
CC(C)[C@H](NS(=O)(=O)c1ccccc1)C(=O)Nc1ccccc1N1CCOCC1	i	-0.2%	6.3%	8.2µM*	1.8%	-2.1%
C=CCNC(=O)N(C)Cc1ccc(C(N)=O)cc1	.	.	16.5%	.	.	.
CS(=O)(=O)N1Cc2ccccc2CC2(CCCCN2Cc2cccnc2)C1 (stereo unspecified)	.	.	-6.2%[6.33 µM]	.	.	.
COc1cc(C2C3=C(CCCC3=O)Nc3ccc4ncccc4c32)ccc1O (stereo unspecified)	?	3.5%	-17.3%	i	14.6µM*	23.1µM*
COc1ccc2[nH]c(C)c(CCNC(=S)Nc3cc(C)cc(C)c3)c2c1	i	1.5%	?	i	0.1%	?
COc1ccc(-c2cc3nc[nH]c(=O)c3s2)cc1	i	-1.3%	0.0%	i	19.0%	-8.9%
O=C(Nc1ccc(Cl)c(Cl)c1)Nc1ccc(N2CCCC2)c(S(=O)(=O)Nc2ccccc2Cl)c1	5.17µM*	?	-6.3%	23.1µM*	?	?
O=S(NCc1ccco1)C12CC3CC(CC(C3)C1)C2 (stereo unspecified)	i	-4.0%[38.3 µM]	?	i	20.6µM*	-2.3%
Cc1cccnc1Nc1nc(-c2ccc(O)c(O)c2)cs1	i	?	2.82µM*	i	5.5%	11.1%
COc1ccc(C2NC(=S)NC3=C2CCCC3=C2SCCS2)cc1 (stereo unspecified)	?	5.5%	?	i	18.8%	?
